Test results reported in PubChem BioAssay (NCI).
Compounds without any hit were thinned out: in the full panel of roughly 79,000, 15% have a hit. Unmarked numbers belong to inactive results. The source made the active and inactive calls. Rule as the data show it: active = growth inhibition above about 70%; inactive = the rest.

Key:
[1] = NCI Yeast Anticancer Drug Screen. Data for the rad50 strain (AID 155);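 also: 0% = growth of vehicle-only cultures of the same strain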; details: S. cerevisiae rad50 strain growth inhibition; at 50.0 µM; stronger effect = higher value
In short: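 Compounds were tested on a yeast strain with an engineered DNA damage repair alteration; the reported value is growth inhibition normalised to vehicle treatment.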

[2] = NCI Yeast Anticancer Drug Screen. Data for the mec2-1 strain (AID 157); details: S. cerevisiae mec2-1 strain, at 50.0 µM, stronger effect = higher value
In short: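 Mutant yeast (mec2-1) grown with compound; growth inhibition relative to vehicle control reported.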

[3] = NCI Yeast Anticancer Drug Screen. Data for the sgs1 mgt1 strain (AID 161);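 also: 0% = growth of cultures given vehicle only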; details: S. cerevisiae sgs1 mgt1 strain, at 50.0 µM, stronger effect = higher value
In short: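 Percent growth inhibition was derived by comparing compound-exposed mutant yeast with vehicle-exposed cultures. The strain carries alterations in DNA damage repair.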

[4] = NCI Yeast Anticancer Drug Screen. Data for the cln2 rad14 strain (AID 165);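 also: 0% = growth equal to vehicle treated cultures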; details: S. cerevisiae cln2 rad14 strain, at 50.0 µM, stronger effect = higher value
In short: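 Readout is yeast growth inhibition versus vehicle-treated controls, using a strain with cln2 and rad14 alterations exposed to compound.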

[5] = NCI Yeast Anticancer Drug Screen. Data for the bub3 strain (AID 167); details: S. cerevisiae bub3 mutant strain, at 50.0 µM, stronger effect = higher value
In short: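 Growth of a checkpoint-deficient yeast mutant is measured after compound exposure. Values represent inhibition relative to vehicle.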

[6] = NCI Yeast Anticancer Drug Screen. Data for the mlh1 rad18 strain (AID 175); details: S. cerevisiae mlh1 rad18 strain growth inhibition; at 50.0 µM; stronger effect = higher value
In short: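 Genetically defined yeast (DNA repair-deficient) exposed to compounds; growth inhibition determined relative to vehicle.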

SMILES	growth inhibition [1]	growth inhibition [2]	growth inhibition [3]	growth inhibition [4]	growth inhibition [5]	growth inhibition [6]
CC(Sc1ccccc1)C(CO)(CO)[N+](=O)[O-] (stereo not given)	-15.1%	1.8%	28.4%	9.4%	-14.6%	28.4%
Clc1ccc(Cl)c(N=Nc2cc3c4c(c2)CCN4CCC3)c1	-34%	-35.1%	-15.2%	-16.3%	-10.8%	-18.8%
CCOc1c(N2CCOCC2)c(=O)c1=O	11.6%	-19.4%	5.7%	6.65%	30.9%	5.95%
C=CC1(c2ccc(Cl)c(Cl)c2)OCCO1	-11.3%	15.8%	15%	-6.5%	9.55%	25.4%
N#Cc1c(F)c(F)c(Oc2c(F)c(F)c(F)c(F)c2F)c(F)c1Oc1c(F)c(F)c(F)c(F)c1F	-1.1%	11%	-11.8%	9%	-0.3%	5.8%
CS(C)(=O)=Nc1ccc(F)cc1	8.9%	-7.6%	-2.3%	-21.7%	-13.1%	3.25%
O=C(Nc1cccc(Cl)c1)C(=O)C(C(=O)c1ccc2ccccc2c1)C1OC(=O)c2ccccc21 (stereo not given)	39%	18.4%	26.1%	37.2%	22.9%	-9.1%
Cc1cc(N(CCC#N)CCC#N)ccc1N=Nc1cccc(C(=O)O)c1	-40.4%	-33.8%	-10%	-16.4%	-33.8%	-27.1%
CC1CC(C)OC(C)(c2ccccc2)O1 (stereo not given)	21.4%	-6%	-0.9%	-33.1%	-18.5%	8.6%
COc1cc(C2c3cc4c(c(OC(=O)c5ccncc5)c3CC3COC(=O)C32)OCO4)cc(OC)c1OC (stereo not given)	1.15%	-11.6%	35.8%	15.8%	5.8%	-0.05%
COC(=O)c1ccccc1-n1c(-c2ccc([N+](=O)[O-])cc2)csc1=NC(=O)c1cccc([N+](=O)[O-])c1	-2.15%	-2.15%	19.4%	-1.05%	-1.15%	12.7%
CCOC(=O)C1C(=O)C(=O)N(C)C1c1ccccc1 (stereo not given)	-2.6%	16.3%	8.1%	-49.9%	2.7%	8.55%
Cc1ccc2c3c1CCCN3CCC2	3.45%	-3.85%	15.6%	61.9%	-0.55%	8.95%
CCCOc1ccc(C2=C(c3ccccc3)C(=O)C(c3ccccc3)=C2c2ccccc2)cc1	34.2%	15.6%	20.6%	20.2%	2.25%	20.6%
c1ccc(-c2nc3ccccc3nc2SCc2cccnc2)cc1	14.4%	-18.1%	-19.7%	-18.2%	-30.8%	-9.8%
CCOC(=O)CCN(CCC(=O)OCC)Cc1cc(Cl)c2cccnc2c1O	99.1% (active)	98.6% (active)	99% (active)	98.5% (active)	99.3% (active)	97.8% (active)
CCCCCCCC/C=C\CCCCCCCC(=O)NCCN(CCN)C(=O)CCCCCCC/C=C\CCCCCCCC	-20.9%	-18.4%	-16.8%	-20.6%	-41.9%	-23.8%
N#CC(C(=O)C(N)=O)c1ccccc1Cl (stereo not given)	-13.5%	-26.8%	-6.8%	-0.7%	-12.2%	-17.3%
O=C(O)C1C2OC3C(OC(=O)C31)C2Cl (stereo not given)	-4.5%	6%	9.85%	-14.3%	-6.5%	-12.3%
O=C(OCCCCCCCCOC(=O)c1cccc([N+](=O)[O-])c1)c1cccc([N+](=O)[O-])c1	20.9%	11.8%	11.8%	8.15%	-5.55%	4.85%

SMILES	growth inhibition [1]	growth inhibition [2]	growth inhibition [3]	growth inhibition [4]	growth inhibition [5]	growth inhibition [6]
C=C1c2cc3c(cc2CC12Cc1cc4c(cc1C2=O)CCC4)CCC3 (stereo not given)	20.2%	22%	11.3%	24.1%	46.8%	16%
CC(=O)c1cccc(NC(=O)N2CCN(c3ccccc3)CC2)c1	11.4%	34%	20%	1.25%	23.9%	16.6%
CC1(C)C2CCC1(CC(=O)O)C(O)C2=O (stereo not given)	-13.3%	-23.2%	-14.6%	-12.6%	-4.6%	-5.45%
O=C(O)c1c(CC(Cc2ccc3c(c2)CCCC3)C(=O)O)ccc2c1CCCC2 (stereo not given)	46.3%	23.6%	9.8%	11.8%	40.9%	56.7%
BrC1CCC(OCc2ccccc2)C(OCc2ccccc2)C1 (stereo not given)	-10.8%	7.25%	13.8%	8.85%	10.7%	-0.95%
COC(=O)N/N=C/c1ccccc1Cl	4.55%	-31%	-18.6%	-64.8%	-12.5%	-12.2%
CCCCCNC(=O)c1ccc([N+](=O)[O-])cc1	7.35%	-1.75%	3.75%	4.85%	-1%	13.9%
COC(=O)N/N=C(\c1ccc(OC)cc1)C(c1ccc(OC)cc1)C1(O)C(=O)Nc2c(C)cc(Cl)cc21 (stereo not given)	20.1%	14.8%	-4.35%	-30.6%	18.6%	18.6%
COc1ccc(C(C)OC)cc1OC (stereo not given)	-15%	-22.2%	15.6%	-16.6%	8.7%	-8.75%
Cc1cn(C2CC(OS(C)(=O)=O)C(COC(c3ccccc3)(c3ccccc3)c3ccccc3)O2)c(=O)[nH]c1=O (stereo not given)	30.9%	1.95%	16.6%	-15.2%	-0.9%	15.3%
CCCCOC(=O)C1C(c2ccc(Cl)cc2)NC(c2ccc(Cl)cc2)C(C(=O)OCCCC)S1(=O)=O (stereo not given)	-28.2%	-15.1%	-14.5%	-1.4%	-2.35%	-45.2%
CC1=CC(=O)C(CN(C)C)(CN(C)C)C(C)(C)C1	4.85%	9.35%	7.65%	0.25%	-1.65%	13.1%
COc1cc([N+](=O)[O-])ccc1P(=O)(O)O	2%	-5.65%	-1.4%	-4.35%	-9.95%	14.1%
Cc1cccc(C)c1NC=O	4.7%	-2.35%	-3.3%	1.45%	-9.8%	8.9%
O=C(Nc1ccccc1-c1ccccc1)c1ccccc1	1.15%	-11.5%	20.1%	11.3%	45.4%	26.9%
CCCCCCCCCCCCCCNC(=O)CCl	14.8%	-17.5%	-5.8%	-8.5%	-9.25%	-16.2%
NS(=O)(=O)N1CN(S(N)(=O)=O)CN(S(N)(=O)=O)C1	-3.4%	4.1%	2.65%	-18.6%	9.75%	13.4%
c1ccc(-c2ccccc2-c2ccccc2-c2ccccc2)cc1	-58.8%	-5.6%	-5.9%	-39.5%	21.5%	-12.3%
C1CCC(N(CCN(C2CCCCC2)C2CCCCC2)C2CCCCC2)CC1	-38.5%	-32.8%	-26.7%	15.3%	5.6%	-11.9%
C[n+]1c(-c2ccc(Cl)c(Cl)c2)c2cc(N)ccc2c2ccccc21	14.9%	-22.6%	30.6%	3.9%	7.2%	14.4%
